# Source: PubChem BioAssay (National Center for Advancing Translational Sciences (NCATS))
# RGS4 inhibitor: Inhibitors of Regulator of G Protein Signaling (RGS) 4: qHTS | Regulator of G-protein signaling 4 (Homo sapiens), P49798 | Transcreener GDP fluorescence polarization, RGS4-accelerated GTP hydrolysis | Potency, µM (series often up to 114 µM), for inactives: at the highest dose activity change, negative = inhibition, actives largely listed as inhibitors | 0.039% of 390,000 active | AID 504845, 2011; active = well fitted inhibition curve with a large enough effect; inconclusive = small, poorly fitted or top-dose-only effect; inactive = no such curve, though single readings can be large or run the other way; also: potency is read from the fitted curve at half-maximal effect; % is scaled to controls: 0 for no effect and ±100 for the full control effect; nearly all actives have a fitted effect of over 75% in size
# Target sequence (P49798 whole entry, looked up): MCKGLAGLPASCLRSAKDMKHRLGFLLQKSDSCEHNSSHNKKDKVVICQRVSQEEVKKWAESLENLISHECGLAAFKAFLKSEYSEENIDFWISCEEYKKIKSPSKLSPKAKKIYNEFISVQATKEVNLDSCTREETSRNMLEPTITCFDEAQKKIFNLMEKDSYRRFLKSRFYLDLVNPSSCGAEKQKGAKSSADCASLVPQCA
#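 MLSMR compounds (23 nl, pin-transferred) preincubated 10 min at room temperature with a 500nM (2x) first reagent, then RGS4 at 900nM (2x) plus Transcreener GDP mix added; fluorescence polarization (620/688 nm) read before and after 90 min at 30 °C.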
# Akt phos inh: HTS Assay for Inhibitors of Akt Phophorylation: Primary Screen | 0.32% of 360,000 active | AID 651550, 2012 | activity change, % for hits at 50 µM | Neuro2A IGF-stimulated pAkt S473 HTRF, 20 min; active compounds read low; in the data active = activity change below about -80%; inconclusive = mostly about -51% to -80%; also: % is scaled to controls: 0 for no effect and ±100 for the full control effect
#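 Single-point screen (50 µM final compound) in Neuro2A cells stimulated 20 min with 6 nM IGF at 37 deg C. After lysis, Ser473-phosphorylated Akt read by HTRF (ex 330 nm, em 615/665 nm) as the 665/615 ratio.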
# PI4K2A block: qHTS for small molecular inhibitors of PI4K2A. 0.13% of 420,000 active. activity change, negative = inhibition, % at 76.9 µM. purified PI4K2A, ADP-Glo luminescence, 1 h; active compounds read low. Phosphatidylinositol 4-kinase type 2-alpha (Homo sapiens), Q9BTU6; in the data active = activity change below about -50%; inconclusive = mostly about -30% to -49%;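 also: -100% = wells without enzyme as full effect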
#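 ADP-Glo luminescence measured ADP generated by PI4K2A enzyme (4 ug/mL before mixing) with 1.2 mM PI substrate (pre-mix) and 300 microM ATP (pre-mix). Tris pH7.5 buffer with MgCl2, Triton X-100; 1 h reaction at ambient temperature.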
# DRD3 antagonist: qHTS of D3 Dopamine Receptor Antagonist: qHTS. D3R cells, DiscoveRx beta-arrestin luminescence, antagonist mode; active compounds read low. max response, negative = inhibition, %. 2.5% of 360,000 active; in the data active = max response below about -50%; inconclusive = no clear call, values can overlap the other calls; also: % is scaled to controls: 0 for no effect and ±100 for the full control effect
#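 Cells plated overnight at 1500 cells/well, then exposed to library compounds with dopamine controls for 90 minutes at 37 degrees C. DiscoveRx reagent added for 30–60 minutes at room temperature; luminescence read, quantitative HTS format.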
# LDHA inh: qHTS assay for inhibitors of human lactate dehydrogenase. L-lactate dehydrogenase A chain (Homo sapiens), P00338. purified LDHA, NADH/diaphorase-resazurin fluorescence; active compounds read low. activity change, % (values are at about 110 or 230 µM). 0.15% of 480,000 active. AID 1347041, 2019; in the data active = activity change below about -30%; inconclusive = mostly about -25% to -30%;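 also: plate controls were DMSO wells for no effect and wells without enzyme for full effect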
#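 Enzyme activity of human lactate dehydrogenase 5 (2 nM; 0.06 mM NADH, 0.2 mM pyruvate, 5 min, RT) is measured via a resazurin/diaphorase fluorescence readout of residual NADH.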
# DRD3 agonist: qHTS of D3 Dopamine Receptor Agonist: qHTS. max activation, %. 0.58% of 410,000 active. AID 652048, 2013. D3R DiscoveRx beta-arrestin cells, luminescence, 90 min; in the data active = max activation above about 30%; also: 0% is about no effect
#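 Cells at 1500/well, incubated overnight, then treated with pinned compounds (dopamine as control) for 90 min at 37 degrees C. DiscoveRx reagent added for 30 - 60 minutes at room temperature; luminescence read.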
# The depositor's hits bear a star; i = inactive; u = inconclusive; x = no result given. Sampled rows, rich in hits. Any-hit rate of the full collection: about 2.8%.
SMILES,RGS4 inhibitor,Akt phos inh,PI4K2A block,DRD3 antagonist,LDHA inh,DRD3 agonist
CCCN(CCO)Cc1cccc(Cl)c1,11%,i,-3,12,-22,-13
CCOC1=C2[C@H](c3ccccc3)N(S(=O)(=O)c3ccc(C)cc3)[C@H](C(C)C)[C@H]2n2c(=O)n(-c3ccccc3)c(=O)n2C1,x,i,-2,-55*,-3,-11
CCN(c1ccc(-c2csc(NC)n2)cc1)S(C)(=O)=O,x,x,x,x,3,x
O=C(Cc1csc(-c2ccc(F)cc2)n1)Nc1ccnn1Cc1ccccc1Cl,x,x,x,x,6,x
COc1cc(C(=O)NCCC2=CCCCC2)cc(OC)c1OC,-44%,i,-2,-62*,2,-8
COc1ccc(C(=O)Nc2c(C)cccc2C(C)C)c(OC)c1,x,x,x,x,9,x
CCN(CC)S(=O)(=O)c1cccc(C(=O)Oc2cccnc2)c1,3%,i,29,-53*,2,-5
COCc1nnc(NS(=O)(=O)c2ccc(OC)cc2)s1,-2%,i,-4,47,-4,-8
Cc1cc(C(=O)OCC(=O)c2cccc3ccccc23)c2ccccc2n1,x,x,x,x,-35*,x
Cc1ccc(C)c(NC(=O)C(C)SCc2nc(-c3ccccc3)oc2C)c1 (configuration not stated),x,x,x,x,7,x
COc1cc(C2c3cc4c(cc3OC(Nc3ccc(C(=O)O)cc3)C2C)OCO4)cc(OC)c1OC (configuration not stated),-20%,i,-2,112,-7,33*
Cc1oc2ncnc(N3CCOCC3)c2c1C(=O)NCC1CCN(Cc2cccc(F)c2)CC1,x,x,x,x,-5,x
COc1ccc(C(=O)N2CC(C)CC(C)C2)c2ccccc12 (configuration not stated),x,x,x,x,-1,x
O=C(/C=C/c1ccco1)NCCc1c[nH]c2ccccc12,x,x,x,x,9,x
CN1CCN(C(=O)c2ccc(C3SCC(=O)N3Cc3ccco3)cc2)CC1 (configuration not stated),u,i,-2,-59*,5,1
Brc1ccc(Oc2ncc(CN3CCN(c4ccccc4)CC3)s2)cc1,-4%,i,-3,-60*,-2,33*
Cc1cccc(NC(=O)c2ccc(S(=O)(=O)N(C)C)cc2)c1,22%,i,0,0,-9,-6
C[C@@H](C[C@@H](O)[C@H](O)C(C)(C)O)[C@@H]1CC[C@]2(C)C3=CC[C@H]4C(C)(C)C(=O)CC[C@]4(C)[C@H]3CC[C@@]12C,1%,i,3,120,-2,45*
Cc1cc(C)cc(C(O)c2ncc(-c3ccc4ccccc4c3)[nH]2)c1 (configuration not stated),x,i,-1,-56*,-11,-12
Oc1cc2ccccc2cc1-c1n[nH]c(=S)o1,-50%,i,-12,-50*,6,-2
CC(NC(=O)c1nn(C)c(=O)c2ccccc12)c1cccs1 (configuration not stated),x,x,x,x,8,x
C=CS(=O)(=O)c1c2cc(OC)ccc2nc2ccc(OC)cc12,u,i,34,-83*,6,-23
Cc1cccc(Nc2nnc(SCC(=O)NC(=O)Nc3ccc4c(c3)OCCO4)s2)c1,-12%,i,-3,-4,-4,-5
CNC(=O)C(CC(C)C)NC(=O)Cc1nc(-c2cccs2)oc1C (configuration not stated),x,x,x,x,-1,x
Nc1nc(CN2CCN(Cc3ccccc3)CC2)nc(N2CCCc3ccccc32)n1,21%,i,5,-21,-1,-13
O=C(/C=C/c1ccc(Cl)cc1)NC(=S)Nc1ccc(CN2CCOCC2)cc1,-15%,i,1,-65*,-8,-11
CCOC(=O)N1CCc2c(sc(N)c2C#N)C1,-15%,i,-1,7,5,60*
O=C(C1CCCN(S(=O)(=O)c2cccc3nonc23)C1)N1CCN(c2ccccc2Cl)CC1 (configuration not stated),-3%,i,-1,-9,-1,5
Clc1cccc(OCCN2CCCC2)c1,27%,i,1,-73*,-6,-11
